Several values for one entry are separate records, joined by “and”; a condition that tells them apart may be missing. Equal values may be shown once. Results filed as inconclusive are left out. A call without a number means that no potency is given here. A number with no mark means an inactive call. Activity calls are given as the source filed them. Calls come from the whole dose curve; as a rule, active = well fitted activation curve with a large enough effect in the repeat runs; inconclusive = weak or mixed curves; inactive = flat fitted curve, though single readings scatter.
Assay: A CellTox Green Cytotoxicity Assay to monitor cytotoxicity in HEK293 cells - 32 hour (AID 1224881); note: nearly all actives have a fitted effect of over 40% in size
Conditions: CellTox Green fluorescence; series mostly up to 76.8 µM
Text: National Center for Advancing Translational Sciences [NCATS]
NIH Chemical Genomics Center [NCGC]
U.S. Environmental Protection Agency [EPA]
National Institutes of Environmental Health Sciences [NIEHS]
National Toxicology Program [NTP]
Cell-based models are critical for drug discovery. Determining the natural cytotoxic effects resulting from test compounds is an essential research activity. A CellTox Green Cytotoxicity Assay to monitor cytotoxicity in real time of continues cell culture during 40 hours of the compound treatment was used to screen Tox21 10K library compounds in Hek293 cells. CellTox Green Cytotoxicity Assay is a nonlytic, homogeneous, biofluorescent method to measure cytotoxicity in cell culture after experimental manipulation. The assay system uses a proprietary asymmetric cyanine dye that is excluded from viable cells but preferentially stains the dead cell's DNA. […] Viable cells produce no appreciable increases in fluorescence. Therefore, the fluorescence signal produced by the binding interaction with dead cell DNA is proportional to cytotoxicity.
The mixture of Hek293 cell suspension and reagents were dispensed at 600cells/6 ul/well in 1536-well tissue culture treated black solid bottom plates using a Multidrop dispenser. After the assay plates were incubated at a 37 C/5% CO2 incubator for 5 hours, 23 nL of compounds dissolved in DMSO, positive and negative controls was transferred to the assay plate by a pintool work station. The plates were incubated at 37 C for 40 hours. The fluorescence intensity were measured at 0h, 8h, 16h, 24h, 32h and 40h time points using ViewLux plate reader during compound treatment.
For `CCCCCCCCCCCCOC(=O)c1ccc(O)cc1`, the Potency was “inactive”. For `CC(C)(C)C1CCC(=O)CC1`, the Potency was “inactive”. With `O[C@@H]([C@H](O)[C@H](O)CBr)[C@H](O)CBr` the Potency was “inactive”. With `O=C(O)[C@H](O)[C@@H](O)[C@H](O[C@@H]1O[C@H](CO)[C@H](O)[C@H](O)[C@H]1O)[C@H](O)CO` the Potency was “inactive”. For `Cc1ccc(C(C)C)cc2c(C)ccc1-2`, the Potency was “inactive”. With `O=S(=O)(O)c1ccccc1/C=C/c1ccc(-c2ccc(/C=C/c3ccccc3S(=O)(=O)O)cc2)cc1` the Potency was “inactive”. With `COc1cc(/C=C/c2ccccc2)oc(=O)c1` the Potency was “inactive”. With `C=CC(C)(CCC=C(C)C)OC=O` (stereo not given) the Potency was “inactive”. In the case of `Cc1nc2n(c(=O)c1CCN1CCC(c3noc4cc(F)ccc34)CC1)CCCC2`, the Potency is reported as “inactive”. In the case of `S=c1nccc[nH]1`, the Potency is reported as “inactive”. In the case of `CCC(=O)C(=O)CC`, the Potency is reported as “inactive”. With `OC/C=C/CO` the Potency was “inactive”. With `O=c1c(O)c(-c2ccc(O)cc2O)oc2cc(O)cc(O)c12` the Potency was “inactive”. With `Cc1ccc(N/N=c2\c(=O)cc/c(=N\Nc3ccc(S(=O)(=O)O)cc3)c2=O)c(C)c1` the Potency was “inactive”. For `Oc1ccccc1O`, the Potency was “inactive”. `C[C@H]1NCc2cc(-c3ccc4c(=O)c(C(=O)O)cn(C5CC5)c4c3OC(F)F)ccc21` showed a cytotoxicity increase of -2.38% [at 15.8 µM]. For `O=[N+]([O-])c1ccc(O)cc1C(F)(F)F`, the Potency was “inactive”. With `CCCCC(CC)CN1CN(CC(CC)CCCC)CC(C)(N)C1` (stereo not given) the Potency was 10.7 µM (active). In the case of `Cc1cc(C(C)(C)C)c(O)c(C)c1Cn1c(=O)n(Cc2c(C)cc(C(C)(C)C)c(O)c2C)c(=O)n(Cc2c(C)cc(C(C)(C)C)c(O)c2C)c1=O`, the Potency is reported as “inactive”. With `Cc1nc(-c2ccc(Cl)cc2)oc1COC(C)(C)C(=O)O` the Potency was “inactive”. Molecule `NC[C@H]1O[C@H](O[C@H]2[C@H](O[C@@H]3O[C@H](CO)[C@@H](O)[C@H]3O)C(O)[C@H](N)C[C@@H]2N)[C@H](N)[C@@H](O)[C@@H]1O` (stereo not given in full) has a cytotoxicity increase of -11.8% [at 6.97 µM]. For `CCCC(=O)OCOC(=O)C1=C(C)NC(C)=C(C(=O)OC)C1c1cccc(Cl)c1Cl` (stereo not given), the Potency was “inactive”. For `O=c1[nH]c2ccccc2n1CCCN1CCN(C(c2ccccc2)c2ccccc2)CC1`, the Potency was “inactive”. In the case of `CCC(C)n1ncn(-c2ccc(N3CCN(c4ccc(OC[C@H]5CO[C@](Cn6cncn6)(c6ccc(Cl)cc6Cl)O5)cc4)CC3)cc2)c1=O` (stereo not given in full), the Potency is reported as “inactive”. In the case of `OC1CCCc2ccccc21` (stereo not given), the Potency is reported as “inactive”. In the case of `Cc1c(C)c2c(c(C)c1O)CC[C@@](C)(CCC[C@H](C)CCC[C@H](C)CCCC(C)C)O2`, the Potency is reported as “inactive”. With `C#C[C@]1(O)CC[C@H]2[C@@H]3[C@H](C)CC4=C(CCC(=O)C4)[C@H]3CC[C@@]21C` the Potency was “inactive”. For `c1cnccn1`, the Potency was “inactive”. For `Cc1c(C)c([N+](=O)[O-])c(C(C)(C)C)c([N+](=O)[O-])c1C`, the Potency was “inactive”. For `O=c1oc2cc(O)ccc2c2oc3cc(O)ccc3c12`, the Potency was “inactive”. For `Cc1ccc(O)c(N)c1`, the Potency was “inactive”. For `CCc1ccc(Br)cc1`, the Potency was “inactive”. With `O=C1c2ccccc2C(=O)N1SC1CCCCC1` the Potency was 12.3 µM (active) and 24.5 µM (active). With `COC(=O)Nc1nc2ccc(C(=O)c3ccccc3)cc2[nH]1` the Potency was “inactive”. With `CCCCCCCCCCCC(=O)OCC(C)OC(=O)CCCCC(=O)O` (stereo not given) the Potency was “inactive”. With `Cc1cc(C(C)(C)C)cc(C)c1CC1=NCCN1` the Potency was “inactive”. With `OCC(F)(F)F` the Potency was “inactive”. In the case of `COc1c(C)c2c(c(O)c1C/C=C(\C)CCC(=O)OCCN1CCOCC1)C(=O)OC2`, the Potency is reported as “inactive”. For `Fc1ccc(C(c2ccc(F)cc2)N2CCNCC2)cc1`, the Potency was “inactive”. In the case of `CCCCCCOC(=O)C(C)CC` (stereo not given), the Potency is reported as “inactive”.

From PubChem BioAssay (Tox21)
Potency is the fitted concentration of half-maximal effect.
